Data from PubChem BioAssay (NCATS).
Results filed as inconclusive are left out. The source made the active and inactive calls. Calls come from the whole dose curve; as a rule, active = well fitted inhibition curve with a large enough effect; inconclusive = small, poorly fitted or top-dose-only effect; inactive = flat fitted curve, though single readings scatter.

Each compound was assayed against Calcium and integrin-binding protein 1 (Homo sapiens) (UniProt Q99828) (assay: Primary qHTS for Identification of Calcium Integrin Binding Protein 1 (CIB1) Competitor (AID 1508620;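 note: GST tagged CIB1 binding a fluorescein labelled alphaIIb integrin peptide tracer; top concentration of the series differs between compounds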)). Conditions: CIB1-GST / FITC-alphaIIb peptide fluorescence polarization; series mostly up to 114 µM; activity change, negative = inhibition: at the top concentration.
Outline: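 CIB1-GST (1 uM final) and compound incubated 15 min at room temperature before adding FITC-alphaIIb peptide tracer (100 nM final). Competition for binding read by fluorescence polarization (ex 480, em 540) after another 15 min at room temperature.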
% is set by controls: 0 for no effect and ±100 for the full control effect.

Sequence of Calcium and integrin-binding protein 1 (Homo sapiens) (Q99828 whole entry, looked up): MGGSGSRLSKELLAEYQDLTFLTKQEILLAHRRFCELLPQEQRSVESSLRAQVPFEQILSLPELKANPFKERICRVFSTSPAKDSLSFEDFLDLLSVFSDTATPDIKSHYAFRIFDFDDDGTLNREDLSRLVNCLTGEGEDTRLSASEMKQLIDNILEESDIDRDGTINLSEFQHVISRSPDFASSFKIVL

SMILES | activity change, negative = inhibition
CCOC(=O)CCCC(=O)Nc1ncnc2c1C(c1ccccc1)c1c(ccc3ccccc13)O2 (configuration not stated) | 7.37% (inactive)
O=C(Nc1nnc(-c2ccncc2)s1)Nc1cc(C(F)(F)F)ccc1F | 4.19% (inactive)
O=C(CNC(=O)c1ccc(Cl)c(C(F)(F)F)c1)OC(C(=O)Nc1cc(C(F)(F)F)ccc1Cl)c1ccccc1 (configuration not stated) | -4.97% (inactive)
COc1cccc(C(=O)Nc2ccc(-c3nc4ccccc4[nH]3)cc2)c1 | 3.84% (inactive)
Cc1ccc2nc3sc(C(=O)Nc4ccncc4)cc3cc2c1 | -1.51% (inactive)
Cc1cc2c(s1)c1cnn(Cc3ccc(C)c(F)c3)c(=O)c1n2C | 8.21% (inactive)
CN(C)CCCNC(=O)c1ccc(-c2cnc3c(O)cccc3c2)cc1 | -18.9% (inactive)
O=C(Nc1cncc(Cc2ccccc2)c1)c1ccc(-c2cccc([N+](=O)[O-])c2)o1 | -1.53% (inactive)
COc1ccc(NC(=O)C(OC(=O)CNC(=O)c2ccccc2)c2ccccc2)c(C)c1 (configuration not stated) | -2.14% (inactive)
CC(=O)N[C@H](C(=O)N[C@@H](C)C(=O)N[C@H](C#N)CC(=O)O)C(C)C | 3.24% (inactive)
Oc1cccc2cc(Nc3ccccc3)cnc12 | -22.5% (inactive)
COc1ccccc1-c1ccc(=O)n(CC(=O)NCCc2ccccc2)n1 | 5.07% (inactive)
O=C(Cc1nnc(-c2cc3ccccc3[nH]2)o1)Nc1cc(C(F)(F)F)ccc1Cl | -4.4% (inactive)
O=C(Cn1cc(CNCc2ccccc2)nn1)Nc1cc(C(F)(F)F)ccc1Cl | 4.52% (inactive)
Fc1cnc(-c2ccccc2C(F)F)nc1NCc1ccc(-c2cccnc2)cc1 | -2.09% (inactive)
C(=C/c1cccs1)/c1ccncc1 | -0.322% (inactive)
Cc1cc2c(s1)c1cnn(Cc3ccc(C#N)cc3)c(=O)c1n2C | 0.5% (inactive)
